Measurements reported in PubChem BioAssay (NCI).
This is part of a sample that, as a whole, favours compounds with a hit. Of some 83,000 tested, about 20% had one in any assay.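 Note: values are percent growth. 100 is the growth of untreated cells, values between 100 and 0 indicate rising inhibition; between -100 and 0 indicates cell death.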 Values without a mark were called inactive. The source made the active and inactive calls. How the source made its calls: active means growth percent below 10; inactive means the rest.

What was measured:
Assay in all cases: NCI-60 one-dose screen, 48 h (100 = growth as untreated, 0 = no growth, -100 = all killed)
Conditions in all cases: 10 µM unless noted
[1] = tested on: HCT-15 colon
[2] = tested on: HT29 colon
[3] = tested on: SNB-75 CNS
[4] = tested on: SNB-19 CNS
[5] = tested on: U251 CNS
[6] = tested on: PC-3 prostate
[7] = tested on: SK-MEL-5 melanoma
[8] = tested on: UACC-62 melanoma
[9] = tested on: LOX IMVI melanoma
[10] = tested on: SK-MEL-28 melanoma

Compound | growth [1] | growth [2] | growth [3] | growth [4] | growth [5] | growth [6] | growth [7] | growth [8] | growth [9] | growth [10]
CCOC(=O)C1CSC(C)(C(=O)OCC)N1 (stereo not given) | 101% | 87.9% | 100% | 107% | 106% | 95.1% | 101% | 105% | 98.2% | 107%
CCCCOc1c(N)cc(Cl)cc1C(=O)OCCN(CC)CC | 111% | 74.8% | 101% | 101% | 90.1% | 80.9% | 102% | 96.7% | 103% | 114%
Cc1cccc(NC(=O)CCc2ccc(N3C(N)=NC(N)=NC3(C)C)cc2)c1 | 103% | 17.1% | 60.2% | 37% | 36.9% | 10.5% | 26.9% | 24.6% | 18.7% | 69.9%
O=S(=O)(O)c1ccc(F)cc1 | 104% | 96.5% | 101% | 114% | 109% | 106% | 105% | 107% | 98.9% | 111%
CNCCCOc1c(Br)cc(CCNC(=O)/C(Cc2cc(Br)c(OC)c(Br)c2)=N/O)cc1Br | -58.3% (active) | -48.2% (active) | 8.28% (active) | -23% (active) | -84% (active) | -40.4% (active) | -90.2% (active) | -47% (active) | -80.1% (active) | -64.2% (active)
COc1ccc(-c2nn(-c3ccc(NC(=O)Nc4ccc(Cl)c(Cl)c4)cc3)cc2-c2ccncc2)cc1Cl | 7.56% (active) | 6.65% (active) | 46.8% | 34.4% | 0.654% (active) | 11.3% | -27.5% (active) | 9.56% (active) | -0.494% (active) | 28.4%
O=c1c2ccccc2sc2c(NCCCNCCO)nc3ccccc3c12 | 13.7% | -47.3% (active) | 35.3% | 63.7% | 21.3% | 22.1% | -64.7% (active) | -17.8% (active) | -87.4% (active) | -18.1% (active)
FC(F)(F)c1cccc([Si](F)(c2cccc(C(F)(F)F)c2)c2cccc(C(F)(F)F)c2)c1 | 72.1% | 59.3% | 80.4% | 77.7% | 72.1% | 24.2% | 84.2% | 68.4% | 72.9% | 85.8%
O=C1COc2ccccc2C(=O)N1CCCCN1CCCCC1 | 91.3% | 73.6% | 99.5% | 99.4% | 88.9% | 57.7% | 99.1% | 91.6% | 90.7% | 95.6%
C=C1C(=O)O[C@H]2[C@H]1CC/C(CNC(=O)/C1=C/CC[C@@]3(C)O[C@H]3[C@H]3OC(=O)C(=C)[C@@H]3CC1)=C\CC[C@@]1(C)O[C@@H]21 | 93.7% | 95.4% | 86.3% | 97.6% | 94.2% | 99% | 97.2% | 85.1% | 88.2% | 96.2%
CN1CCN(Cn2nc(-c3cc(F)c(Cl)cc3Cl)n(/N=C/c3ccc(N(C)C)cc3)c2=S)CC1 | 100% | 99.5% | 78.7% | 71.5% | 95.2% | 76.2% | 79.7% | 79.4% | 79.9% | 82.1%
O=C(Nc1cccc(-n2ccc3c(NC(=O)c4ccccc4)nccc32)c1)c1cc(N2CCOCC2)cc(C(F)(F)F)c1 | 3.17% (active) | -22.6% (active) | 39.2% | 26.3% | 4.89% (active) | 27.9% | -74.7% (active) | 17.5% | 9.47% (active) | 38%
COC(=O)c1oc2c(C(C)=O)c(OCCCN(C)C)ccc2c1C | 99.6% | 69.1% | 91.3% | 103% | 99.5% | 88.9% | 103% | 98.8% | 95% | 110%
O=C(C[n+]1cccc(Br)c1)c1ccc2c(c1)CCCC2 | 99.4% | 80.7% | 101% | 108% | 102% | 94.3% | 99.2% | 104% | 97.1% | 105%
COc1ccc(N)c(S)c1 | 97% | 100% | 84.6% | 100% | 93.8% | 73.4% | 91.5% | 93.5% | 92.3% | 113%
O=[N+]([O-])c1cccc(C2c3ccccc3Oc3ccccc32)c1 | 71.1% | 85.1% | 94.4% | 97.1% | 94.7% | 84.2% | 99.4% | 86.1% | 85.8% | 107%
C=CC(=O)Nc1cccc(Nc2nc(Nc3ccc(OCCOC(F)F)cc3)ncc2F)c1 | 22.4% | 33.8% | 4.93% (active) | 55.7% | 30.1% | 40.7% | 79.6% | 24.1% | 18% | 68%
O=C(/C=C/c1ccco1)c1cccc(Nc2nc(Nc3ccccc3)nc(Nc3ccccc3)n2)c1 | 72% | 79.1% | 60.2% | 92.4% | 77.1% | 66.4% | 81.2% | 80.3% | 83.5% | 95%
CNCCCOc1c(Br)cc(CCNC(=O)/C(Cc2ccc(OC)c(Br)c2)=N/O)cc1Br | 22.9% | 5.72% (active) | 50.6% | 50.3% | 27.5% | 34.5% | 38.9% | 9.73% (active) | -35.4% (active) | -21.7% (active)
CC(=O)CC/C=C(\C)[C@H](O)[C@H](C)C(=O)O[C@H]1C[C@H](C)C=C2C=C[C@@]3(C)O[C@@H](O)CC(=O)[C@]3(C)[C@H]21 | 0.209% (active) | -33.8% (active) | -85.3% (active) | -12.3% (active) | -25.9% (active) | -31.2% (active) | -91.7% (active) | -56.6% (active) | -55.1% (active) | -40.7% (active)
NC(CCCC(N)C(=O)c1ccccc1)C(=O)O (stereo not given) | 107% | 73.3% | 97.1% | 110% | 102% | 83.3% | 107% | 99.9% | 99.8% | 103%
C=C1C(=O)O[C@H]2[C@H]1CC/C(COC(=O)c1cc(OC)c(OC)c(OC)c1)=C\CC[C@@]1(C)O[C@@H]21 | -42.8% (active) | -80.2% (active) | 45.9% | 30.5% | 9.17% (active) | 18.6% | -23.8% (active) | -50.7% (active) | -94.9% (active) | -36.5% (active)
COc1ccc(NC(=O)Nc2ccc(-c3ccc(OC)c(OC)c3)nc2C)cc1 | 91.8% | 68.8% | 47.5% | 71.5% | 22.1% | 81.4% | 23% | 59.9% | 88.8% | 86.8%
C/C(=N/O)c1ccc(NC(=O)Cn2nc(-c3ccc(Cl)cc3)nc2N)cc1 | 114% | 86.8% | 87.3% | 89.1% | 90.3% | 71.8% | 98.1% | 91.8% | 97% | 114%
COc1ccc(CCNC=O)cc1OC | 103% | 114% | 80.7% | 92.4% | 110% | 100% | 95.5% | 103% | 98.1% | 106%
CCCCCCCCCCCCCCCC(=O)NS(=O)(=O)OC[C@H]1O[C@@H](n2cnc3c(N)ncnc32)[C@H](O)[C@@H]1O | -8.55% (active) | -17.1% (active) | -41.6% (active) | -53.7% (active) | -87.5% (active) | -52.4% (active) | -88.8% (active) | -48.9% (active) | -64.8% (active) | -59.7% (active)
C#CCn1c(-c2cc(OC)c(OC)cc2Br)nc(-c2ccccc2)c1-c1ccccc1 | 29.7% | 9% (active) | 43.1% | 55% | 45.4% | 25.2% | 12.4% | 40% | 34.9% | 69.8%
